Molecules are shown by their SMILES. Among all 69,000 compounds or so, about 8,600 (12%) showed an effect of 50% or more. Many of the other results were omitted from the sample, so strong results are more common in it than they were.

This assay deals with Plasmodium berghei. Briefly: Screen against P. berghei liver stage (PbLuc), transformed with Luciferase, at 10uM. The format is functional, HepG2. The following applies: tested at 10 uM.
Take `CC(C)CN1CCn2nc(CNc3ncnc4[nH]ccc34)cc2C1`: the INHIBITION is recorded as -2.39%. As for `COc1cc(CNCc2c(C)nn(C)c2N(C)C)ccc1OCCO`, the INHIBITION was 21.6%. `NC1(C(=O)NCCC2CN(Cc3ccco3)CCO2)CCCC1` (stereo not given): the INHIBITION stood at 20%. On to `CCN1CC2(CCCCN2C(=O)c2ccsc2)CC1=O` (stereo not given), for which the INHIBITION was -8.51%. On to `O=C1CC2(CCCCN2C(=O)Cc2ccccc2)CN1c1cccnc1` (stereo not given), for which the INHIBITION is recorded as 70.1%. In the case of `CC(=O)N1CCCC1c1nc(CN(C)C(=O)C(C)C)cc(N(C)C)n1` (stereo not given), the INHIBITION came to 23.9%. Regarding `CN(CC1(CO)CCC1)c1nc2c(c(=O)[nH]1)Cc1ccccc1OC2`, the INHIBITION came to 57.8%.

Take `CCc1ccc(CN2CC[C@H]3C[C@H](c4nnc(C)[nH]4)O[C@@H]3C2)o1`: the INHIBITION was -11.5%.

In the case of `O=C(Nc1nc2c(s1)CN(S(=O)(=O)C1CC1)CC2)c1ccc(=O)[nH]c1`, the INHIBITION is 31.9%. As to `CCc1cc(NC(C)(C)C)nc(N2CCOCC2)n1`, the INHIBITION was found to be -3.12%. In the case of `Cc1nnc(N2CCO[C@H]3[C@@H](OCc4ccccn4)CC[C@@H]32)s1` it was 11.4%.

Take `COc1ccc(C(=O)NCCCOC(C)c2ccccc2)c(OC)c1` (stereo not given): the INHIBITION is recorded as 84.4%. As to `CC(CNCc1ccc(Br)cc1)Oc1ccccn1` (stereo not given), the INHIBITION is 13%. Take `CC1(C(=O)NC2CCCC2)CCCN(c2cnccn2)C1` (stereo not given): the INHIBITION was -4.51%. Regarding `COC[C@@]12CCC[C@@H]1CN(C(=O)N1CCCC1)C2`, the INHIBITION was 18.6%. Take `CCC(=O)N1CCC(c2ncncc2C)CC1`: the INHIBITION is 21.1%.

As for `Cc1cc(CNC2CCCN(c3cccnn3)C2)no1` (stereo not given), the INHIBITION is recorded as 11.8%. With `COc1ccccc1CN1C(=O)O[C@@H]2CN(C(C)C)C[C@@H]21`, the INHIBITION is 79.5%. Turning to `CCN(C)C(=O)c1ccc(N2CCC(Oc3cccc(F)c3)CC2)nc1`, the INHIBITION amounted to 61%. Next, `c1ccc(CNc2nc(N3CCOCC3)nc3nccnc23)cc1`: 30.7%; `CCc1noc(CN2CCN(C(=O)COC)CC2)n1`: 25.6%; `CCS(=O)(=O)CC(=O)NC(c1ccccc1)C1CCCCC1` (stereo not given): -5.53%. Consider `COCC(=O)N1CCCC1(C)c1nc(C)cc(O)n1` (stereo not given), for which the INHIBITION was -33.4%. Take `O=C(NCCO)Nc1c(F)cc(F)cc1-c1ccccc1`: the INHIBITION is given as 33%. In the case of `Cc1nc(CN(C)S(=O)(=O)c2ccccc2C(F)(F)F)no1` it was 11.3%; in that of `Cc1nc(NC2CC(C)(C)NC(C)(C)C2)c2c(n1)c(C)nn2C`, -7.83%; in that of `COCC(=O)N1CCCC2(CCN(CCN3CCCC3)CC2)C1`, -12.1%. For the compound `O=C1CO[C@@H]2CN(C3CCOCC3)C[C@H]2N1Cc1cccc(F)c1`, the INHIBITION is 25.2%. Next, `CC(C(=O)NCCOc1ccc2c(c1)CCC2)n1cncn1` (stereo not given): -81.3%; `COc1ccc(C2CCCN2Cc2nc3c(cnn3C)c(=O)[nH]2)cc1` (stereo not given): -5.25%; `Cc1n[nH]c(C)c1C1CCCN1C(=O)Cc1cccc(F)c1` (stereo not given): 40.2%.

In the case of `O=C(c1ccccn1)N1CCC2(CNS(=O)(=O)c3cnccc3O2)C1` (stereo not given), the INHIBITION was found to be 17.6%. Take `CC(C)CN1CCc2[nH]cnc2C12CCN(C(=O)c1ccnn1C)CC2`: the INHIBITION is listed as 65.8%. For `O=C([C@H]1CCS(=O)(=O)[C@@H]2CN(Cc3ccc(F)cc3)C[C@H]12)N1CCCC1`, the INHIBITION is reported as 12.7%. As to `COc1c(CNCc2ccnc(N3CCCC3)c2)c(C)nn1C`, the INHIBITION is listed as -8.3%. Turning to `CCCc1nnc(N2CCC(N3CCCC3)CC2)o1`, the INHIBITION is 79.8%. On to `CCc1ccc(C(=O)N2CC[C@H](Oc3cccnc3C)[C@@H](O)CC2)cc1`, for which the INHIBITION is on record as 78.2%. As to `CC(C)Nc1ncnc2c1CCN(C(=O)N1CCOCC1)CC2`, the INHIBITION turned out to be 75.4%. Take `COCCOCC(=O)Nc1ccc(C)cc1Br`: the INHIBITION was found to be -5.51%. Take `CCCC(C)C(=O)NCc1cn2cc(Br)ccc2n1` (stereo not given): the INHIBITION was determined as -19%. As to `CNc1cncc(C2CCN(C(=O)c3cnco3)CC2)n1`, the INHIBITION came to 8.53%. For `CN(C(=O)NCCN1CCOCC1)C1CCN(c2ccccc2)C1=O` (stereo not given), the INHIBITION stood at 13.375%. In the case of `CCCN1C[C@@H]2CC[C@H]1CN(Cc1ccc(Cn3cccn3)cc1)C2` it was -27.5%; in that of `CC(C)N(Cc1ccccc1)Cc1nnsc1Cl`, -37.8%. With `CNC(=O)CC1CCN(C(=O)NCc2cn3c(C)cccc3n2)CC1`, the INHIBITION was determined as 45.2%. `CN(C)Cc1ccnc(C2CN(CCc3ccccc3)CCO2)n1` (stereo not given): the INHIBITION is recorded as 17.4%. `CC(C)OCCCNC(=O)CS(=O)(=O)Cc1ccc(Cl)cc1`: the INHIBITION was 9.64%.

For `CN(CC(=O)Nc1cccnc1)CC1CCCN1c1cccnn1` (stereo not given), the INHIBITION turned out to be 53.4%. Regarding `COCC(=O)NC1CC2(CCN(CCO)CC2)c2ccccc21` (stereo not given), the INHIBITION is listed as 33.1%.

For the compound `O=C(CCC1CCN(Cc2ncc[nH]2)CC1)Nc1ccccc1Cl`, the INHIBITION is recorded as 38.5%.

With `O=C(c1ccno1)N1CCOC[C@H](Oc2ccccc2)C1`, the INHIBITION was 25.3%. For the compound `O=C(c1cccc(C2CCNC2)c1)N1CCC(c2ncc[nH]2)CC1` (stereo not given), the INHIBITION is on record as -6.61%. For `Cc1cnc(N2CCCC(c3ccccc3)C2)nc1-c1ncnn1C` (stereo not given), the INHIBITION came out at 39.3%.

With `CCCNc1ncc(CN2CCC3(CCNC(=O)CC3)CC2)cn1`, the INHIBITION was -41.8%. In the case of `COCc1ccccc1C(=O)N1CCCC(c2cc(C)[nH]n2)C1` (stereo not given), the INHIBITION is recorded as 40.9%.

The values above are taken from ChEMBL document CHEMBL4513216, “Probing the Open Global Health Chemical Diversity Library for Multistage-Active Starting Points for Next-Generation Antimalarials” (ACS Infect Dis, 2020).
